Results filed as inconclusive are left out. Entries that show only a call come without a potency. Active and inactive are the calls of the source. Calls follow the shape of the dose curve; as a rule, active = well fitted cell-killing curve with a large enough effect; inconclusive = small, poorly fitted or top-dose-only effect; inactive = flat fitted curve, though single readings scatter.

29 compounds from PubChem BioAssay (NCATS) can be followed below.
Potency is read from the fitted curve at half-maximal effect.

This assay is described as follows: NCATS anti-infectives library activity on HEK293 viability as a counter-qHTS vs the C. elegans viability qHTS (AID 1745854). As to conditions: HEK293 viability counter-screen; series mostly up to 41.8 µM. The text has this: Assay Development and Screening Technology Laboratory (ADST)
National Center for Advancing Translational Sciences (NCATS), Rockville, MD
National Institute of Health (NIH), Bethesda, Maryland
Caenorhabditis elegans has helped elucidate the evolutionarily conserved genetics underlying pathways and cellular processes implicated in human disease and may be ideally positioned to reveal novel pharmacological properties of exiting drugs. The organism's short life cycle and microscopic size is applicable to the technical requirements of high-throughput screening. Here a quantitative high-throughput screening (qHTS)-based forward chemical biology platform has been developed using C. elegans. 384-well microtiter plate laser scanning cytometry was used in the rapid detection and quantification of the fluorescent protein-encoded phenotype to score worm viability. In a proof-of-concept study, the pharmacological qHTS profile obtained from a library of 643 anti-infective compounds.
1. Inglese, J., Auld, D. S., Jadhav, A., Johnson, R. L., Simeonov, A., Yasgar, A., Zheng, W., and Austin, C. P. (2006) Quantitative high-throughput screening: A titration-based approach that efficiently identifies biological activities in large chemical libraries, P Natl Acad Sci USA 103, 11473-11478.
2. Auld, D. S., Johnson, R. L., Zhang, Y. Q., Veith, H., Jadhav, A., Yasgar, A., Simeonov, A., Zheng, W., Martinez, E. D., Westwick, J. K., Austin, C. P., and Inglese, J. (2006) Fluorescent protein-based cellular assays analyzed by laser-scanning microplate cytometry in 1536-well plate format, Method Enzymol 414, 566-589.
3. Zuck, P., Lao, Z., Skwish, S., Glickman, J. F., Yang, K., Burbaum, J., and Inglese, J. (1999) Ligand-receptor binding measured by laser-scanning imaging, Proc Natl Acad Sci U S A 96, 11122-11127.
PROTOCOL TABLE (as described by Inglese J, Shamu CE and Guy RK. 2007)
SEQUENCE No. (e.g., 1, 2, 3, etc.); […] (e.g., C. elegans, Compounds, Incubation, Read, etc.); VALUE and DESCRIPTION.
1. Compounds. Library compounds and digitonin control added at 25 nL per well to 7 assay ready 1536-well Greiner white/solid bottom high base, TC plates and two DMSO control plates, transferred by Echo acoustic dispenser.
2. Cells. Seed 1500 HEK293 per well in 6 uL into assay ready Greiner 1536-well plates.
3. Incubation. Incubate plated cells with compounds at 37C in 5% CO2, 95% RH for 24 hr.
4. Reagent. Add 4 uL of CellTiter-Glo reagent from Promega per well of Greiner 1536-well plates with BioRAPTR FRD.
5. Incubation. Incubate treated cells at room temperature for 10 min., protect from light.
6. Detector. CellTiter-Glo luminescence measured using CCD-based camera (Viewlux) with settings as follows: Exposure, 1 sec; Gain, High; Speed, Slow; Binning, 2X.
NOTES (numbers refer to Sequence numbers above; values are from representative experiments)
1. NIH Anti-Infectives library pre-dispensed into 7 assay ready 1536-well Greiner white/solid bottom high base, TC plates with Echo 555 acoustic dispenser. Most compounds dispensed at 10 mM high concentration and plated in 7-pt 1:5 inter-plate titration at 25 nl / well for a final assay concentration range of 41.7 uM - 2.7 nM. Two 1536-well Greiner assay plates of DMSO plated as screening controls to be read at the beginning and the end of the screen. Controls included DMSO vehicle control added at 25 nl/well to each well of column 1 and […] (83.3 uM final assay concentration), and Digitonin titrated 1:2 at 25 nl/ well to column 4 in duplicate for a final assay concentration range of 83.3 uM - 2.5 nM.
2. HEK293 cells grown for 48 hr in one T175 culture flask in DMEM high glucose media supplemented with 10% FBS and 1% Pen/Strep antibiotic. Cells trypsinized and diluted in 10 ml supplemented media, strained through 40 µm cell strainer, and diluted to a total volume of 40 ml with supplemented media. […]
As to `Cn1cc(/C=C/C(=O)c2cccc(F)c2)cc1/C=C/C(=O)NO`, the Potency entry was “inactive”.

For the compound `Cc1c(-c2cnccn2)ssc1=S`, the Potency result is “inactive”.

As to `CC#Cc1cncc(-c2ccc3c(c2)[C@@]2(N=C(C)C(N)=N2)C2(CCC(OC)CC2)C3)c1` (some centres undefined), the Potency result was “inactive”.

On to `COC(=O)C1=C(C)NC(c2ncc(F)cc2F)=N[C@H]1c1ccc(F)cc1Cl`, for which the Potency result is “inactive”.

Regarding `CC(=O)O/N=C1\C(=O)N(Cc2cc(Cl)ccc2Cl)c2ccc(Cl)cc21`, the Potency result was “inactive”.

In the case of `CN1C(N)=N[C@](C)(c2cc(NC(=O)c3ccc(F)cn3)ccc2F)CS1(=O)=O`, the Potency entry was “inactive”.

On to `O=C(Cc1ccccc1)Nc1nnc(CCSCCc2nnc(NC(=O)Cc3ccccc3)s2)s1`, for which the Potency entry was “inactive”.

With `CN(C)Cc1ccc(S(=O)(=O)n2ccc(/C=C/C(=O)NO)c2)cc1`, the Potency entry is “inactive”.

With `Nc1cccc2c1CN([C@H]1CCC(=O)NC1=O)C2=O`, the Potency entry was “inactive”.

In the case of `Cc1ccc(-c2ccc(C)cn2)nc1`, the Potency entry was “inactive”.

Turning to `CC(C)=CCC1=C(O)c2ccccc2C(=O)C1=O`, the Potency entry is “inactive”.

For `C[C@]12CCC3[C@@H](CC[C@H]4NC(=O)C=C[C@]34C)[C@@H]1CC[C@@H]2C(=O)Nc1cc(C(F)(F)F)ccc1C(F)(F)F` (some centres undefined), the Potency result is “inactive”.

`Cc1cnc(NC(=O)c2cc(S(=O)(=O)N(C)C)ccc2N2CCCC2)s1`: the Potency result was “inactive”.

As for `O=c1cc(-c2ccc(O)c(O)c2)oc2cc(O[C@@H]3O[C@H](CO)[C@@H](O)[C@H](O)[C@H]3O)cc(O)c12`, the Potency entry is “inactive”.

As for `COc1ccnc2[nH]cc(C(=O)C(=O)N3CCN(C(=O)c4ccccc4)C[C@H]3C)c12`, the Potency entry was “inactive”.

In the case of `Cc1c(-c2ccc(-c3ccccc3F)cc2)nc2ccc(F)cc2c1C(=O)O`, the Potency entry was “inactive”.

`Cc1cc(Nc2cc(N)ncn2)c(=O)n2c1C(=O)NC21CCCCC1`: the Potency entry was “inactive”.

Consider `CC(C)=CCC[C@](C)(O[C@@H]1O[C@H](CO[C@@H]2O[C@H](CO)[C@@H](O)[C@H](O)[C@H]2O)[C@@H](O)[C@H](O)[C@H]1O)[C@H]1CC[C@]2(C)[C@@H]1[C@H](O)C[C@@H]1[C@@]3(C)CC[C@H](O[C@@H]4O[C@H](CO)[C@@H](O)[C@H](O)[C@H]4O[C@@H]4O[C@H](CO)[C@@H](O)[C@H](O)[C@H]4O)C(C)(C)[C@@H]3CC[C@]12C`, for which the Potency result is “inactive”.

`COC[C@@H](c1ccc(C(F)(F)F)cc1)N1CCN(C2(C)CCN(C(=O)c3c(C)ncnc3C)CC2)C[C@@H]1C`: the Potency result is “inactive”.

`O=c1[nH]nc2c3c(cccc13)NC(CN1Cc3ccccc3C1)=N2`: the Potency entry is “inactive”.

Take `CNC(=O)[C@@H](NC(=O)[C@H](CC(C)C)[C@H](O)C(=O)NO)C(C)(C)C`: the Potency entry was “inactive”.

As to `CC(C)OC(=O)[C@H](C)N[P@](=O)(OC[C@H]1O[C@@H](n2ccc(=O)[nH]c2=O)[C@](C)(F)[C@@H]1O)Oc1ccccc1`, the Potency result was “inactive”.

For the compound `C=CC(=O)N1CC/C(=C\c2ccc(F)c([N+](=O)[O-])c2)C(=O)/C(=C/c2ccc(F)c([N+](=O)[O-])c2)C1`, the Potency is 1.78 µM (active).

Regarding `CC(=O)N1c2ccc(-c3ccc(C(=O)O)cc3)cc2[C@H](Nc2ccc(Cl)cc2)C[C@@H]1C`, the Potency result is “inactive”.

Consider `COc1ccc(C(=O)N2CCN(c3ccc4c(c3)CCC(=O)N4)CC2)cc1OC`, for which the Potency entry is “inactive”.

Take `c1ccc(CNCc2ccc(CN3CCCNCCNCCCNCC3)cc2)nc1`: the Potency result is “inactive”.

For `NC1=N[C@@]2(c3cc(NC(=O)c4ccc(F)cn4)ccc3F)COC[C@H]2CS1`, the Potency entry is “inactive”.

As for `CN(C)c1cc(NC(=O)CNC(C)(C)C)c(O)c2c1C[C@H]1C[C@H]3[C@H](N(C)C)C(=O)C(C(N)=O)=C(O)[C@]3(O)C(=O)C1=C2O`, the Potency result was “inactive”.

Regarding `Cc1cccc(/C=N/Nc2cc(N3CCOCC3)nc(OCCc3ccccn3)n2)c1`, the Potency entry is “inactive”.
